40 compounds from PubChem BioAssay (NCATS) can be followed below.

Each structure is given as a SMILES string. “And” between values parts separate entries of the source, which are not always exact repeats. Equal entries are not always repeated. Inconclusive results are not listed. Values without a mark were called inactive. Calls follow the shape of the dose curve; as a rule, active = well fitted cell-killing curve with a large enough effect in the repeat runs; inconclusive = weak or mixed curves; inactive = flat fitted curve, though single readings scatter.
% is scaled to controls: 0 for no effect and ±100 for the full control effect.

This experiment is described as follows: qHTS assay for small molecule agonists of the antioxidant response element (ARE) signaling pathway measured by Nrf2-dependant transcriptional activity - cell viability counter screen (AID 720653). Particulars: ARE-bla HepG2 viability, CellTiter-Glo ATP luminescence, 16 h; stronger effect = lower value. From the text:
National Center for Advancing Translational Sciences [NCATS] NIH Chemical Genomics Center [NCGC] U.S. Environmental Protection Agency [EPA] National Institutes of Environmental Health Sciences [NIEHS] National Toxicology Program [NTP] Assay Overview: Oxidative stress has been implicated in the pathogenesis of a variety of diseases ranging from cancer to neurodegeneration. The antioxidant response element (ARE) signaling pathway plays an important role in the amelioration of oxidative stress. The CellSensor ARE-bla HepG2 cell line (Invitrogen) can be used for analyzing the Nrf2/antioxidant response signaling pathway. Nrf2 (NF-E2-related factor 2) and Nrf1 are transcription factors that bind to AREs and activate these genes. The CellSensor ARE-bla HepG2 cell line contains a beta-lactamase reporter gene under control of the Antioxidant Response Element (ARE) stably integrated into HepG2 cells. The activation of the report gene under culture conditions can be detected by fluorescence intensity. The cytotoxicity of the compounds against the ARE-bla HepG2 cell line was quantified by measuring the intracellular ATP content.
Assay Protocol Summary: ARE-bla HepG2 cells were dispensed at 2,000 cells/5 ul/well in 1536-well black wall/clear bottom plates using a Multidrop Combi (ThermoFisher Scientific, Waltham, MA) dispenser. After the assay plates were incubated at 37C/5% CO2 for 5 hrs, 23 nL of compounds dissolved in DMSO, positive controls or DMSO only was transferred to the assay plate by a pintool work station (Kalypsys, San Diego, CA). The plates were incubated at 37C/5% CO2 for 16 hrs. After 1 uL of LiveBLAzer B/G FRET substrate was added using a Flying Reagent Dispenser (FRD) (Aurora Discovery, San Diego, CA), the assay plates were incubated at room temperature for 2 hrs. The fluorescence intensity was measured by an Envision (PerkinElmer, Shelton, CT) plate reader. Cell viability using CellTiter Glo viability assay (Promega, Madison, WI) was also measured by adding 4 ul/well of CellTiter-Glo reagent into the same assay plate using a FRD. After 30 min incubation at room temperature, the luminescence intensity in the plates was measured using a ViewLux (PerkinElmer) plate reader.
A general note: Quantitative high-throughput screening tests each substance at several concentrations.
For the compound `CC(Cl)(Cl)Cl`, the max response was 0.834% and -5.56%.

Take `O=C(O)c1cccc(Cl)c1`: the max response was -8.47%.

On to `Cc1ccc(N)c(N)c1`, for which the max response is -6.6%.

`COC(=O)c1ccccc1N`: the max response is -7.9%.

For `CC(=O)CCC(C)=O`, the max response is 0.0815%.

As for `CC(C)(C)OOC(=O)c1ccccc1`, the max response is 3.96% and -1.99%.

Regarding `c1ccoc1`, the max response is 9.49%.

With `CN=C=O`, the max response is -4.34%.

Consider `S=C1NCCN1`, for which the max response is 4.7% and 5.28%.

Regarding `O=C(O)C(Br)CBr` (stereo not given), the max response was 0.981%.

On to `N#CCc1ccccc1`, for which the max response was -1.59%.

Take `C=COC(C)=O`: the max response was 7.83%.

As to `CCC/C=N/O`, the max response was -12.8%.

For `C=CCOCC1CO1` (stereo not given), the max response was 2.37%.

`N#C/C=C/C#N`: the max response is -28.1%.

With `C=CC(=O)OC`, the max response is 8.65%.

Turning to `Cc1cc(-c2cc(C)c(N)c(C)c2)cc(C)c1N`, the max response was -5.77%.

As for `c1ccc(OCC2CO2)cc1` (stereo not given), the max response is 0.104%.

Turning to `Clc1cccc(Cl)c1`, the max response was -2.71%.

As to `O=c1ccc(=O)[nH][nH]1`, the max response is 27.2% and 14.4%.

On to `N#C/C(N)=C(/N)C#N`, for which the max response is -10.7%.

With `Cc1ccc(N)cc1N`, the max response was 0.265% and 5.03%.

With `CCSC(=O)N1CCCCCC1`, the max response is -5.76% and -1.37%.

Consider `C=CC(=O)OCCO`, for which the max response was -2.67%.

For `Nc1cc(Cl)cc(Cl)c1`, the max response was -13%.

Take `CC(C)CC(C)N` (stereo not given): the max response is 0.53%.

Take `CCNCC`: the max response is 14.5%.

Consider `CCOP(=S)(OCC)SCCSCC`, for which the max response was -4.12% and 4.55%.

`O=Cc1ccc2c(c1)OCO2`: the max response is 2.8%.

With `[O-][Cl+2]([O-])O`, the max response was 27.9%.

Turning to `O=[N+]([O-])c1c(Cl)c(Cl)c(Cl)c(Cl)c1Cl`, the max response is -5.67% and 10.2%.

With `CCCCOC(=O)c1ccccc1N`, the max response was 4.85%.

With `O=C(Cl)c1ccccc1F`, the max response is 6.36%.

Regarding `C=CC=O`, the max response was 9.03%.

As to `CCCCC#N`, the max response is -5.38%.

With `Clc1ccccc1`, the max response is -18.9%.

In the case of `Cc1ccc(N)c(C)c1`, the max response was -6.08%.

As for `Nc1cccc(Cl)c1`, the max response was 2.22%.

Take `Cc1cnc[nH]1`: the max response is -3.19%.

For the compound `O=[N+]([O-])c1ccccc1-c1ccccc1`, the max response was 1.78%.
